The panel holds about 83,000 compounds, 20% with a hit somewhere; the sample as a whole holds those more often.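 The test compound was applied at a single concentration to cells in 96-well plates for 48 hours, and percent growth was recorded.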 Values without a mark were called inactive. Calls of active or inactive are those of the source. Rule for the calls: active = growth percent below 10; inactive = the rest.

For 39 compounds, growth results are on record in PubChem BioAssay (NCI).

The subject of the assay is MDA-MB-468 breast. Kind of assay: NCI-60 one-dose screen, 48 h (100 = growth as untreated, 0 = no growth, -100 = all killed). Particulars: 10 µM unless noted.
Turning to `O=C(/C=C/c1cc2ccccc2[nH]c1=O)c1ccc2c(c1)OCO2`, the growth is 114%. Take `COc1cc(NCCCCN=C(N)N)c2ncccc2c1`: the growth was -29.6% (active). Regarding `O=c1cc(-c2ccccc2)oc2cc(OCc3cn(Cc4ccc(F)cc4)nn3)cc(OCc3cn(Cc4ccc(F)cc4)nn3)c12`, the growth was 38.7%. For the compound `O=C(NCCN1CCOCC1)c1cncnc1Nc1ccc2c(ccn2Cc2ccccn2)c1`, the growth is 98%.

`COc1ccc(-c2nsc3c2NC(=O)CC3c2cccc(Cl)c2)cc1` (centres undefined): the growth was -6.39% (active).

In the case of `CCOC(=O)CC(=O)CSC1=NC2C(NN1)N(C)C(=O)N2C` (centres undefined), the growth was 12.2%. Consider `CCC(=O)NC1=C(Cl)C(=O)C(NC(=O)CC)=C(Cl)C1=O`, for which the growth is -69.8% (active). Regarding `CCOC(=O)c1sc(-c2ccc(OS(=O)(=O)c3ccccc3[N+](=O)[O-])c(C=O)c2)nc1C`, the growth is 55.4%.

`Cc1ccc(-c2nc(/C=C3/C(=O)Nc4ccccc43)c3ccccn23)cc1`: the growth was 69.6%.

As for `FC(F)(F)c1cc(Nc2ccc3cc(OCCCN4CCOCC4)ccc3n2)ccc1Cl`, the growth was 31.1%. Regarding `CC(C)NC(=O)c1cc(-c2ccc(NC(=O)Nc3ccc(F)cc3)cc2)nc2cccnc12`, the growth was 88.9%.

Turning to `O=C(CCCCCCN1CC(=O)N2[C@@H](C3CC3)c3[nH]c4ccccc4c3C[C@H]2C1=O)NO`, the growth is 64.6%.

In the case of `Cc1ccc(C(=O)C2=Cc3cc4ccccc4n3Cc3cnnn32)cc1`, the growth is 100%. For `CC1=C/C(O)CC(=O)Cc2nc(co2)C(=O)N2CCC=C2C(=O)OC(C(C)C)C(C)/C=C\C(=O)NC/C=C\1` (centres undefined), the growth is 54.5%.

Take `COc1ccc(/C=N/NC(=O)c2ccc(-n3cc(-c4ccccc4)nn3)cc2)cc1OC`: the growth is 101%.

For `CN(C)CCOc1ccc(-c2nc3sccn3c2-c2ccnc(S(C)(=O)=O)n2)cc1`, the growth was 98.8%. As for `COc1cc2nc(-c3ccc(Cl)cc3)cc(OCCCN3CCCCC3)c2cc1OC`, the figure is 47.7%.

Consider `CN1C(=O)N(C)C2(c3ccccc3)OC(=S)NC12c1ccccc1` (centres undefined), for which the growth is 112%.

Take `COc1ccc(-c2c(-c3cc(OC)c(OC)c(OC)c3)noc2N)cc1`: the growth was -5.06% (active). For `CC(=O)[C@@H]1CC[C@]2(C(=O)n3ccnc3)CC[C@]3(C)[C@H](CC[C@@H]4[C@@]5(C)Cc6c([nH]c7ccccc67)C(C)(C)[C@@H]5CC[C@]43C)[C@@H]12` the value was 90.8%; for `Clc1nc(-c2cccnc2)nc2sc3c(c12)CCCCCC3`, 95.1%. Consider `COc1cccc2nc(Nc3cccc(NC(=O)c4cc(N5CCOCC5)cc(C(F)(F)F)c4)c3)ccc12`, for which the growth was 67.3%. Turning to `CCCc1n(Cc2ccc3ccccc3c2)cc[n+]1Cc1ccc2ccccc2c1`, the growth is -45.4% (active).

Take `CC1(O)COCCCCOc2c(CN)cccc2NC(=O)c2nc(cnc2N)-c2ccc(cc2)S(=O)(=O)C(C)(C)C1` (centres undefined): the growth was -35.1% (active). As for `N=C(N)c1ccc(-c2ccc(-c3cccs3)s2)nc1`, the growth is -51% (active).

For the compound `C[C@@H](NC(=O)[C@@H](CC(=O)N1CCC(N2CCCCC2)CC1)N1C(=O)[C@@H](N2C(=O)OC[C@@H]2c2ccccc2)[C@H]1/C=C/c1cccc(Cl)c1)c1ccccc1`, the growth is 1.45% (active).

As to `COC(=O)[C@@H](NC(=O)NC(=O)NC(=O)CI)C(C)C`, the growth was 71.6%. As to `CCCC(=O)CC(=O)c1ccccc1`, the growth was 97.5%. As for `O=C(CSc1nnc(-c2ccc(Cl)cc2)n1-c1ccccc1)Nc1ccc(Cl)cc1`, the figure is 4.06% (active). As for `N#Cc1c(-c2cccc(Cl)c2)cc(-c2cccnc2)[nH]c1=O`, the figure is 49.3%; as for `O=C(NCCCl)Nc1ncccc1OCc1ccccc1`, 104%. As to `Cc1ccc(C(=O)C(Br)C(Br)c2ccccc2)cc1` (centres undefined), the growth is 42.8%. Take `O=C(NNc1nc2cc(F)ccc2n2c(CN3CC4(COC4)C3)ccc12)c1cnccn1`: the growth was -16.1% (active). As for `O=C(N/N=C/[C@@H](O)[C@H](O)[C@H](O)CO)c1ccc(NC(=O)c2cccnc2)cc1`, the figure is 101%.

On to `COc1cc(-c2nn(-c3cccc(NC(=O)CCN4CCN(c5ccccc5)CC4)c3)cc2-c2ccncc2)ccc1Cl`, for which the growth is 28.8%. Consider `COc1ccc(-c2cc(-c3cccs3)n(N=O)c(=O)c2C#N)cc1`, for which the growth was 99.5%. `O=C(Cn1cc(CN2C(=O)c3ccc([N+](=O)[O-])cc3C2=O)nn1)Nc1ccc(F)cc1Cl`: the growth is 97.9%. For `O=C1C(=O)c2ccccc2C(O)=C1CCCc1ccc(C2CCCCCC2)cc1`, the growth was 5.94% (active). `CC(=O)Nc1cccc(C2=CC(c3ccc(C)cc3)n3ncnc3N2)c1` (centres undefined): the growth was 92.7%.
